Measurements: PubChem BioAssay
Activity calls are given as the source filed them. Unless noted, how the calls were made is not given here.

Columns and labels:
[1] = HepG2 liver cancer cell viability effects, profiling panel, resazurin fluorescence, 24 h, PK04 Diversity Set (AID 1172); settings: higher = more signal
[2] = basal S. cerevisiae growth modulation, no modifier, primary screen, OD600, strain BY4716, 24 h, basal condition (AID 1173); settings: OD600, 24 h, higher = more signal, called active from +8 up or from −8 down
[3] = MM1S myeloma cell viability, profiling panel, resazurin fluorescence, basal, 24 h, PK04 Diversity Set (AID 1174); settings: higher = more signal, called active from +8 up or from −8 down;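 further: MM1S multiple myeloma cell line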
[4] = biological target: Dihydroorotate dehydrogenase (quinone), mitochondrial (Plasmodium falciparum (isolate 3D7)) (UniProt Q08210); experiment: PfDHODH enzyme inhibitors, primary screen, biochemical, C-terminal His tag, absorbance 600 nm (AID 1175); settings: DCIP absorbance 600 nm, higher = more signal, called active from +8 up or from −8 down;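 further: recombinant parasite enzyme with a five histidine tag at its C terminus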
[5] = P. aeruginosa biofilm formation inhibitors, primary screen, strain PAO1, LB-PBS medium, absorbance 600 nm (AID 1176); settings: P. aeruginosa PAO1 growth/biofilm, A600, 12 h; higher = more signal
[6] = S. cerevisiae RM11-1a growth modifiers, primary screen, strain RM11-1a, OD600, basal, 24 h (AID 1177); settings: OD600, 24 h, higher = more signal, called active from +8 up or from −8 down;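 further: cultures grown under basal conditions with no added stressor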
[7] = E. coli acrAB mutant growth effects, primary screen, E. coli filamentation inducers, strain DRC39, OD650, 24 h (AID 1178); settings: higher = more signal, called active from +8 up or from −8 down;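 further: growth measured as culture turbidity by optical density at 650 nm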
[8] = E. coli acrAB mutant growth effects, primary screen, E. coli filamentation inducers, strain DRC39, OD650, 48 h (AID 1179);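 further: screen aims at cell division blockers that make cells filament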; settings: E. coli DRC39 delta-acrAB growth, higher = more signal, called active from +8 up or from −8 down
[9] = RPMI8226 myeloma cell viability, profiling panel, resazurin fluorescence, basal, 24 h, PK04 Diversity Set (AID 1180); settings: higher = more signal;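 further: RPMI8826 multiple myeloma cell line at 5000 cells per well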
[10] = biological target: E3 ubiquitin-protein ligase XIAP (Homo sapiens) (UniProt P98170); experiment: XIAP binders, primary screen, biophysical, small-molecule microarray, fluorescence 635 nm (AID 1181); settings: small-molecule microarray binding, higher = more signal;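 further: score merges 667 nm emission and signal to noise over triplicate slides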
[11] = test system: XIP peptide (Xip251-270) binding; experiment: small-molecule binders of XIP peptide, primary screen, biochemical, small-molecule microarray, fluorescence 635/667 nm, 0.1 µg/mL protein (AID 1182); settings: fluorescent protein binding, 635 nm, higher = more signal, called active from +8 up or from −8 down
XIP peptide (Xip251-270) = experiment: small-molecule binders of XIP peptide, primary screen, biochemical, small-molecule microarray, fluorescence 635/667 nm, 0.5 µg/mL protein (AID 1183); settings: small-molecule microarray binding, fluorescence 635 nm; higher = more signal
[12] = Plasmodium falciparum growth inhibition, primary screen, strain 3D7, DAPI fluorescence, 100 nL (AID 1184);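 further: parasites grown inside human red blood cells in medium with human serum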; settings: P. falciparum 3D7 growth, 3 d, higher = more signal
[13] = biological target: Homeobox protein Hox-A13 (Mus musculus) (UniProt Q62424); experiment: inhibitors of HoxA13-DNA binding, primary screen, biochemical, fluorescence polarization, labeled oligonucleotide (AID 1185); settings: 15 min, higher = more signal, called active from +8 up or from −8 down
[14] = inhibitors of hydroxyurea-induced Chk1 phosphorylation, primary screen, imaging, HeLa, phospho-Chk1 antibody, percent positive cells (AID 1186); settings: hydroxyurea-induced phospho-Chk1 immunofluorescence imaging, higher = more signal
[15] = inhibitors of hydroxyurea-induced Chk1 phosphorylation, primary screen, imaging, HeLa, phospho-Chk1 nuclear intensity (AID 1187); settings: hydroxyurea-induced phospho-Chk1 immunofluorescence imaging, higher = more signal

Homeobox protein Hox-A13 (Mus musculus), sequence (Q62424 whole entry, looked up): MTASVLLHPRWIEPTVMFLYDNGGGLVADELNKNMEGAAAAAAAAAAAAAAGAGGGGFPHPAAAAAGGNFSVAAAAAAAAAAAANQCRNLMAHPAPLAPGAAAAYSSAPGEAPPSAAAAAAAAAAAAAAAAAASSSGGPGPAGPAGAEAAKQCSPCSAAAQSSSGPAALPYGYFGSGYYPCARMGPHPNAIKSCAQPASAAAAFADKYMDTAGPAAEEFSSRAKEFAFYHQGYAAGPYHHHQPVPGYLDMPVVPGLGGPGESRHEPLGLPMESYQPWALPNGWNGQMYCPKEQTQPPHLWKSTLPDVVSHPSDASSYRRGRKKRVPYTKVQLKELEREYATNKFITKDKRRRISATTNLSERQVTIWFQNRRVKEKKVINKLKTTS
Dihydroorotate dehydrogenase (quinone), mitochondrial (Plasmodium falciparum (isolate 3D7)), sequence (Q08210 whole entry, looked up): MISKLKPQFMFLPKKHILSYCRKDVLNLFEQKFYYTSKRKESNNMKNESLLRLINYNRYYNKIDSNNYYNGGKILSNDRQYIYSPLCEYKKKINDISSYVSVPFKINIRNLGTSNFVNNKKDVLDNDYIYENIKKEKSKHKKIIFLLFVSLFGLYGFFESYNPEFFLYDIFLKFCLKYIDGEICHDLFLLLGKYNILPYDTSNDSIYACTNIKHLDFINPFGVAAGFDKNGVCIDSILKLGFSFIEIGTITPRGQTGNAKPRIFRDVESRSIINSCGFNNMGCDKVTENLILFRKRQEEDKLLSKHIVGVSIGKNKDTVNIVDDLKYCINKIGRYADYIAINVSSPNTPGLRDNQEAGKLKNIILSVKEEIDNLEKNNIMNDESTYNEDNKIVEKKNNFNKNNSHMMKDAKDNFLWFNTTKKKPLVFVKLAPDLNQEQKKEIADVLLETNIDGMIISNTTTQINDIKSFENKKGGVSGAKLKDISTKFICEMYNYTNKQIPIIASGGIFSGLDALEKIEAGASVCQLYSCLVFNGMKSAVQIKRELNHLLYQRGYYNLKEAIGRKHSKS
E3 ubiquitin-protein ligase XIAP (Homo sapiens), sequence (P98170 whole entry, looked up): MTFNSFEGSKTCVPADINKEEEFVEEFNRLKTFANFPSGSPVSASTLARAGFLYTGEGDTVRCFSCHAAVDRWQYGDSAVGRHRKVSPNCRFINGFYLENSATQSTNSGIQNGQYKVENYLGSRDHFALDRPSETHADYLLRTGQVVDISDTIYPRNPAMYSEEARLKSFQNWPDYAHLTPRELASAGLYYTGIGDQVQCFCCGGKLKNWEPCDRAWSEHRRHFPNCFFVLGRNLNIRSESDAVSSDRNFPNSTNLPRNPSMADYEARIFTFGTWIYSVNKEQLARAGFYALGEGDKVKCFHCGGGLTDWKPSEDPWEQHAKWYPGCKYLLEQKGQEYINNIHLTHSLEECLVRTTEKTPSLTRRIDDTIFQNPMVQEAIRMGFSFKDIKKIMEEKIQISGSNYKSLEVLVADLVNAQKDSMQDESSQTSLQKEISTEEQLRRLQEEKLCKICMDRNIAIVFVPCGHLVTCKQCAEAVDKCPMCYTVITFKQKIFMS

Structure (SMILES)	z-score [1]	z-score [2]	z-score [3]	composite z-score [4]	z-score [5]	z-score [6]	z-score [7]	z-score [8]	z-score [9]	composite z-score [10]	composite z-score [11]	composite z-score (XIP peptide (Xip251-270))	z-score [12]	z-score [13]	z-score [14]	z-score [15]
NC(=O)NCC#Cc1ccc2c(c1)[C@]1(C(=O)N2)[C@H](c2ccc(O)cc2)N2[C@H](c3ccccc3)[C@H](c3ccccc3)OC(=O)[C@H]2[C@@H]1C(=O)N1CCCCCCC1	0.855	1.16 (inactive)	0.949 (inactive)	-0.127 (inactive)	1.1 (inactive)	1.96 (inactive)	1.04 (inactive)	-0.817 (inactive)	1.36	-0.0925	0.145 (inactive)	0.469	0.308	1.52 (inactive)	-0.374 (inactive)	-0.693 (inactive)
COCCCNC(=O)[C@]1(Cc2ccccc2)N=C(c2ccc(OCCCO)cc2)O[C@@H]1c1ccccc1	0.754	-0.706 (inactive)	0.325 (inactive)	-0.0882 (inactive)	0.494 (inactive)	-0.499 (inactive)	0.156 (inactive)	-1.11 (inactive)	0.778	-0.0118	2.03 (inactive)	0.825	-2.17	-4.76 (inactive)	-0.117 (inactive)	-0.0405 (inactive)
CCOC(=O)C[C@H]1[C@H](OC(=O)c2cc3ccccc3oc2=O)[C@@H](NC(=O)c2ccc3ccccc3n2)c2cc(OCCCO)ccc2N1C(=O)c1ccccc1	-0.983	-2.08 (inactive)	-0.668 (inactive)	-1.97 (inactive)	-0.754 (inactive)	-0.0333 (inactive)	-0.341 (inactive)	-0.753 (inactive)	-0.599	0.217	0.26 (inactive)	-0.224	-2.07	-0.763 (inactive)	0.22 (inactive)	0.249 (inactive)
CCCCCN1CC=CC23O[C@@H]4C=CCOC(=O)[C@@H]4[C@H]2C(=O)N(C(CO)C(C)C)[C@@H]3C1=O (stereo partly drawn)	0.862	1.02 (inactive)	0.111 (inactive)	0.204 (inactive)	0.0126 (inactive)	0.89 (inactive)	-0.128 (inactive)	-0.301 (inactive)	-0.0045	0.266	0.824 (inactive)	0.907	-0.303	-4.81 (inactive)	-0.0211 (inactive)	0.0917 (inactive)
Cc1ccc(F)cc1S(=O)(=O)N[C@@H]1CCN(Cc2ccc(CC(C)C)cc2)C1	-0.367	-17.2 (active)	-0.653 (inactive)	-0.687 (inactive)	0.294 (inactive)	-14.5 (active)	-20.3 (active)	-17.4 (active)	-1.89	-0.106	-0.112 (inactive)	-0.583	-1.66	-4.52 (inactive)	-0.496 (inactive)	-0.724 (inactive)
COCCOC(=O)N1C(=O)[C@@]2(c3cc(C#Cc4ccc(OC)cc4)ccc31)[C@H](C(=O)N1CCN(c3ncccn3)CC1)[C@H]1C(=O)O[C@H](c3ccccc3)[C@H](c3ccccc3)N1[C@@H]2c1ccc(OCCO)cc1	0.254	1.89 (inactive)	0.468 (inactive)	-1.62 (inactive)	3.21 (inactive)	3.06 (inactive)	0.178 (inactive)	-0.0435 (inactive)	-0.0737	-0.337	0.115 (inactive)	0.43	-1.49	1.38 (inactive)	-0.102 (inactive)	-0.0346 (inactive)
CC1CC/C=C\[C@H]2OC34C=CCN(C(C)C)C(=O)[C@H]3N(CCCO)C(=O)[C@@H]4C2C(=O)O1 (stereo partly drawn)	0.49	-0.404 (inactive)	0.48 (inactive)	0.395 (inactive)	-0.91 (inactive)	-0.467 (inactive)	1.05 (inactive)	0.634 (inactive)	0.817	0.0131	0.94 (inactive)	-0.835	-0.0943	-2.96 (inactive)	-0.471 (inactive)	-0.415 (inactive)
COc1ccccc1CN1C(=O)c2ccccc2[C@@H](C(=O)NCC(F)(F)F)[C@@H]1c1ccc(CO)cc1	1.06	0.403 (inactive)	-1.15 (inactive)	0.338 (inactive)	0.512 (inactive)	-0.0178 (inactive)	0.796 (inactive)	1.69 (inactive)	0.268	-0.148	-0.51 (inactive)	0.561	-1.19	-2.99 (inactive)	-0.188 (inactive)	0.158 (inactive)
